For 27 molecules, Potency, activation and activity change, negative = inhibition results are on record in PubChem BioAssay (NCATS).

Inconclusive results are not listed. A number with no mark means an inactive call. Calls of active or inactive are those of the source. Calls come from the whole dose curve; as a rule, active = well fitted curve in the direction sought with a large enough effect; inconclusive = small, poorly fitted or top-dose-only effect, or another doubt; inactive = no such curve, though single readings can be large; an effect the other way counts as inactive or inconclusive.

In assay [1] the target is Rap guanine nucleotide exchange factor 3 (Homo sapiens) (UniProt O95398). In words: Confirmatory qHTS for antagonist of cAMP-regulated guanine nucleotide exchange factor 3 (EPAC1) (AID 1645880). Note: nearly all actives have a fitted effect of over 55% in size. Note: potency is the fitted concentration of half-maximal effect. In outline:
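Released BODIPY-GDP fluoresces less than Rap1-bound BODIPY-GDP; the signal is followed at 480/540 nm at 5-min intervals over 30 min, after 5 min at room temperature. Reactions contain 100 nM EPAC1, 250 nM RAP1B-BODIPY-GDP and 50 uM GDP; results are normalized to ATA and DMSO.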
Background: Quantitative high-throughput screening tests each substance at several concentrations.

Assay [2] shares this target. In words: Confirmatory qHTS for agonist of cAMP-regulated guanine nucleotide exchange factor 3 (EPAC1) (AID 1645881).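 For activation: EPAC1 catalysed release of BODIPY-GDP from Rap1B seen as fluorescence loss; 100% = effect of cAMP agonist control.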 Note: nearly all actives have a fitted effect of over 75% in size. Note: potency is the fitted concentration of half-maximal effect.
The target in assay [3] is Rap guanine nucleotide exchange factor 4 (Homo sapiens) (UniProt Q8WZA2). In words: Confirmatory qHTS for agonist of cAMP-regulated guanine nucleotide exchange factor 4 (EPAC2) (AID 1645884). For activation: % is set by controls: 0 for no effect and ±100 for the full control effect.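 Note: nucleotide exchange releases bodipy-GDP from Rap1 and this lowers its fluorescence; nearly all actives have a fitted effect of over 65% in size.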 Note: potency is the fitted concentration of half-maximal effect.
Chain of Rap guanine nucleotide exchange factor 4 (Homo sapiens) (Q8WZA2 whole entry, looked up): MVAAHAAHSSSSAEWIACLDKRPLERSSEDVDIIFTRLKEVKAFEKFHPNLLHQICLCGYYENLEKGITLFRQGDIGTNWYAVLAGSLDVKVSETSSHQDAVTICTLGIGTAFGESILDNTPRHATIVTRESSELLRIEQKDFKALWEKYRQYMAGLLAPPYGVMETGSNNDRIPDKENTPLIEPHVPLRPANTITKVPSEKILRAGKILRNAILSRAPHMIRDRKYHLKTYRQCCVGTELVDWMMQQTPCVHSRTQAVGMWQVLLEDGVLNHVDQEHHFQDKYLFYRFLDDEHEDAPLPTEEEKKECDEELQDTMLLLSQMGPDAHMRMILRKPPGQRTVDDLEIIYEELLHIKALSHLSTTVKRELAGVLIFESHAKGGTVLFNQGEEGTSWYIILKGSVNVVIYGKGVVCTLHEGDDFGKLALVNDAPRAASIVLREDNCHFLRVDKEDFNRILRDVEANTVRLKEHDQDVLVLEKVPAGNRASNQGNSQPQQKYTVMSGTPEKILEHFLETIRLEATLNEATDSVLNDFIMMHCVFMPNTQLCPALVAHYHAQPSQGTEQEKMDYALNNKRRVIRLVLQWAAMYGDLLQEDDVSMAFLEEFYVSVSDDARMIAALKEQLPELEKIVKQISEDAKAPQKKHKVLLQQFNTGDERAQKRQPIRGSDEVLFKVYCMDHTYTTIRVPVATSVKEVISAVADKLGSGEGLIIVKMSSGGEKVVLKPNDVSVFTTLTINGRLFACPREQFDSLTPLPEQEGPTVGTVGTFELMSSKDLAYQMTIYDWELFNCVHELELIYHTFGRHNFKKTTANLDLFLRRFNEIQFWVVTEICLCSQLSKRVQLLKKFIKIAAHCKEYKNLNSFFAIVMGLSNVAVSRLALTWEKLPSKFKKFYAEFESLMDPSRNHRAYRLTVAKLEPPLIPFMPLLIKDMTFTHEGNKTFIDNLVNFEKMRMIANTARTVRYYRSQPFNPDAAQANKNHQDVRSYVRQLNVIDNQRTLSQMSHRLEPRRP
Assay [4] shares this target. In words: Confirmatory qHTS for antagonist of cAMP-regulated guanine nucleotide exchange factor 4 (EPAC2) (AID 1645885). For activity change, negative = inhibition: % is set by controls: 0 for no effect and ±100 for the full control effect. Note: nearly all actives have a fitted effect of over 25% in size. Note: potency is the fitted concentration of half-maximal effect.
Assay [5] concerns the target Rap guanine nucleotide exchange factor 3 (Homo sapiens) (UniProt O95398). In words: Counterscreen qHTS for antagonist of cAMP-regulated guanine nucleotide exchange factor 3 (EPAC1) (AID 1645888). Note: % of control where 0% means no effect. In a few lines: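 Rap1B-BODIPY-GDP 250 nM + GDP 50 uM; cpds 7-pt, final 9.74 nM–152 uM (activator mode) or from 7.32 nM upwards (inhibitor mode); RT; FI 480/540 nm at 5 and 30 min, then ± cAMP, reread.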

Chain of Rap guanine nucleotide exchange factor 3 (Homo sapiens) (O95398 whole entry, looked up): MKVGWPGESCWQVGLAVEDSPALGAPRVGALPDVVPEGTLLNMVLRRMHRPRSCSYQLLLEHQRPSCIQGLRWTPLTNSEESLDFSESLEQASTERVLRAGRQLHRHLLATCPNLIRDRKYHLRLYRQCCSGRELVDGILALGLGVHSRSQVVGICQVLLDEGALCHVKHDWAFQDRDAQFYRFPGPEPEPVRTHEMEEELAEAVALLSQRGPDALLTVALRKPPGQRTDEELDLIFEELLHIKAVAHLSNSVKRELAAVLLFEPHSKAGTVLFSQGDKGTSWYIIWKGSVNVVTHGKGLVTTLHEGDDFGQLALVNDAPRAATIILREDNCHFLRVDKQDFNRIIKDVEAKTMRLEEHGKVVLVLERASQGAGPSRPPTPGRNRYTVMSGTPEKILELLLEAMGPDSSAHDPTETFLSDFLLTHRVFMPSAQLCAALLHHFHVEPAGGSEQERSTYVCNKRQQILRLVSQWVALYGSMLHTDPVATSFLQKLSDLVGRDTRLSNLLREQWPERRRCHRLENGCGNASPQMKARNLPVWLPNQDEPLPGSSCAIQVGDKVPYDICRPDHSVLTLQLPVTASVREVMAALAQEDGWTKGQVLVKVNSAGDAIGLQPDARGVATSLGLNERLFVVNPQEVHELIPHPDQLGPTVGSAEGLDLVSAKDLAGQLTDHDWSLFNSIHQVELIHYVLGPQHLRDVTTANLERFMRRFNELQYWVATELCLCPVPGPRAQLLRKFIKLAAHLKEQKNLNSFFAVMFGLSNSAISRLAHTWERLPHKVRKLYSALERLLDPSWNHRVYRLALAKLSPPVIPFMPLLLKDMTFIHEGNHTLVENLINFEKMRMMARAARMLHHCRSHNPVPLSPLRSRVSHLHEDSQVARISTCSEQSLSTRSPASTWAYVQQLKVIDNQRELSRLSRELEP

For the molecule `CN(c1ccccc1)S(=O)(=O)c1cccc(Cl)c1Cl`, the Potency entry in assay [1], in assay [2], in assay [3], in assay [4] and in assay [5] was “inactive” each time.

Regarding `Cc1nc(Cl)sc1C(=O)NC(C)c1ccc(Cl)cc1` (stereo unspecified), the Potency result in assay [1], in assay [2], in assay [3], in assay [4] and in assay [5] was “inactive” each time.

Consider `NC(=O)Nc1ccc(/C=C2\C=Cc3ccccc32)cc1`, for which the Potency result in assay [1], in assay [2] and in assay [3] was “inactive” throughout. Moreover, the Potency in assay [4] was 44.1 µM (active).

`CCN(CCn1cccn1)Cc1c(C(=O)N2CCCCCCC2)nc2ccc(Cl)cn12`: the Potency entry in assay [1], in assay [2], in assay [3] and in assay [4] was “inactive” throughout.

Turning to `COc1ccc(NC(=O)c2ccc3c(SCC(=O)O)c4c(nc3c2)CCCC4)c(OC)c1`, in assay [1], the Potency is 75.7 µM (active). Moreover, the Potency entry in assay [2], in assay [3], in assay [4] and in assay [5] was “inactive” each time.

`CCC1CCCCN1CCCNC(=O)CCC(=O)N1CC(C)Oc2ccccc21` (stereo unspecified): the Potency result in assay [1], in assay [2], in assay [3] and in assay [4] was “inactive” throughout.

Turning to `CCCN(CCC)Cc1cc(=O)oc2cc(C)cc(C)c12`, the Potency entry in assay [1], in assay [2], in assay [3] and in assay [5] was “inactive” in each case. Besides, in assay [4], the Potency was 12 µM (active).

Take `COC(=O)c1c(SC)nc2ccccc2c1OCc1cccc(C)c1`: the Potency result in assay [1], in assay [2], in assay [3], in assay [4] and in assay [5] was “inactive” each time.

Consider `COc1ccc(-c2nn(-c3ccccc3)cc2/C=N/n2cnnc2)cc1OC`, for which the Potency entry in assay [1], in assay [2], in assay [3], in assay [4] and in assay [5] was “inactive” each time.

Turning to `COc1cc(/C=N/NC(=O)c2ccccc2)ccc1O`, the Potency result in assay [1], in assay [2], in assay [3] and in assay [4] was “inactive” each time.

On to `O=C(NCc1ccc(F)cc1)c1ccc2c(=O)n3c(nc2c1)CCCCC3`, for which the Potency result in assay [1], in assay [2], in assay [3] and in assay [4] was “inactive” each time.

With `Cc1c(Cl)ccc2c(C(=O)O)cc(-c3ccccc3)nc12`, the Potency entry in assay [1], in assay [2] and in assay [4] was “inactive” each time. In addition, the activation in assay [3] is 9.62% [at 17.1 µM, percent relative to cAMP agonist control]. In assay [5], the activity change, negative = inhibition was 5.51% [at 30.8 µM].

Regarding `COc1cccc(C(=O)N(Cc2cc3ccc(C)cc3nc2N(C)C)C2CC2)c1OC`, the Potency entry in assay [1], in assay [2] and in assay [3] was “inactive” throughout. For the same molecule, the Potency in assay [4] was 17.5 µM (active).

`COc1ccc(C(=O)NC2CCCc3ccccc32)c(OC)c1OC` (stereo unspecified): the Potency entry in assay [1], in assay [2] and in assay [4] was “inactive” each time. In addition, in assay [3], the activation was 0% [at 17.1 µM, percent relative to cAMP agonist control].

Regarding `O=C(c1ccc2nc(N3CCOCC3)sc2c1)N1CCC(Cc2ccccc2)CC1`, the Potency result in assay [1], in assay [2], in assay [3], in assay [4] and in assay [5] was “inactive” in each case.

With `Cc1ccc(S(=O)(=O)N2CCCCC2c2cccnc2)c(C)c1C` (stereo unspecified), the Potency result in assay [1], in assay [2] and in assay [4] was “inactive” each time. Further, in assay [3], the activation was 14.9% [at 17.1 µM, percent relative to cAMP agonist control]. Also, the activity change, negative = inhibition in assay [5] was 2.73% [at 30.8 µM].

`CC(=O)c1ccc(NC(=O)CC2Nc3cccc4cccc(c34)NC2=O)cc1` (stereo unspecified): the Potency in assay [1] is 75.7 µM (active). Also, the Potency entry in assay [2], in assay [3] and in assay [4] was “inactive” throughout.

On to `Cc1ccc(S(=O)(=O)N2[C@@H](c3ccc(Br)cc3)C(C(=O)O)=CC[C@H]2c2ccc(Cl)c(Cl)c2)cc1`, for which the values for the Potency in assay [1] and in assay [4] were 67.5 µM (active) and 33.8 µM (active), respectively. Also, the Potency entry in assay [2], in assay [3] and in assay [5] was “inactive” in each case.

With `N#Cc1c(NC(=O)c2ccc(Br)o2)n(-c2ccccc2)c2nc3ccccc3nc12`, the Potency in assay [1] is 50.1 µM (active). In addition, the Potency entry in assay [2] and in assay [4] was “inactive” each time. The activation in assay [3] is 1.83% [at 17.1 µM, percent relative to cAMP agonist control]. Moreover, in assay [5], the activity change, negative = inhibition was -1.68% [at 30.8 µM].

As for `O=S1(=O)CCO[C@H]2Cc3ccccc3[C@H]2N1Cc1ccc(Cl)cc1`, the Potency result in assay [1], in assay [2] and in assay [4] was “inactive” throughout. Besides, in assay [3], the activation is -2.47% [at 17.1 µM, percent relative to cAMP agonist control]. In assay [5], the activity change, negative = inhibition is -21.2% [at 30.8 µM].

For `COc1ccc(C(C(=O)c2ccccc2)c2ccccc2)cc1` (stereo unspecified), the Potency entry in assay [1], in assay [4] and in assay [5] was “inactive” throughout. Further, the Potency in assay [2] was 100 µM (active); in assay [3] it was 50.1 µM (active).

As to `CSCCC(NC(=O)c1ccc(Cl)cc1)C(=O)OCC(=O)N1CCCC1=O` (stereo unspecified), the Potency result in assay [1], in assay [2] and in assay [4] was “inactive” throughout. The activation in assay [3] is 10.4% [at 17.1 µM, percent relative to cAMP agonist control]. The activity change, negative = inhibition in assay [5] was 5.02% [at 30.8 µM].

As to `COc1ccc(SC[C@H](C)CN2CC[C@H](C)CCC2=O)cc1`, the Potency result in assay [1], in assay [2], in assay [3] and in assay [4] was “inactive” throughout.

For the molecule `COc1ccc(CNC(=O)C(=O)Nc2ccc(OC)cc2OC)cc1`, the Potency result in assay [1], in assay [2], in assay [3], in assay [4] and in assay [5] was “inactive” each time.

`COC1=CC(=O)c2c(ccc3ncnc(N)c23)C1=O`: the Potency in assay [1] is 19 µM (active); in assay [4], 26.9 µM (active). For the same molecule, the Potency result in assay [2], in assay [3] and in assay [5] was “inactive” in each case.

Regarding `CCN(CC(=O)Nc1c(F)cccc1F)C(=O)CCc1nc2sc3c(c2c(=O)[nH]1)CCCC3`, in assay [1], the Potency was 75.7 µM (active). The Potency entry in assay [2], in assay [3], in assay [4] and in assay [5] was “inactive” throughout.

Consider `COc1ccccc1C(=O)NC(CCSC)C(=O)NCc1ccccn1` (stereo unspecified), for which the Potency result in assay [1], in assay [2] and in assay [4] was “inactive” in each case. Moreover, the activation in assay [3] is -0.555% [at 17.1 µM, percent relative to cAMP agonist control]. Besides, the activity change, negative = inhibition in assay [5] was -16.2% [at 30.8 µM].
